# Only a selection was taken, and hits are over-represented in it overall.
# Pf Dd2 growth – qHTS Primary assay for Inhibitors of Plasmodium falciparum Dd2 growth in vitro | P. falciparum Dd2 growth, SYBR Green, 72 h | Potency, µM (series often up to 28.9 µM), without a hit: at the highest dose activity, negative = inhibition, most hits filed as inhibitors | actives 4.3% (n = 120,000) | AID 1347417, 2020; active = well fitted inhibition curve with a large enough effect;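 also: plate controls were DMSO vehicle for no effect and reference drug for full effect; nearly all actives have a fitted effect of over 65% in size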
#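 Readout: SYBR Green fluorescence, 485 nm excitation, 535 nm emission, after ~16 h lysis at 37C. Before that, Dd2-infected red cells (2.5% hematocrit) grew 72 h with compound, 29 uM top final concentration.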
# Active calls of the source: *; i = inactive; [ ] = remark or other dose. Potency is read from the fitted curve at half-maximal effect.
SMILES,Pf Dd2 growth
COc1ccc(C2Cn3nnc(-c4noc(CCc5ccccc5)n4)c3CO2)cc1 (centres undefined),i
COc1ccc(-c2nc(C3CC(=O)N(C4CCCCC4)C3)no2)cc1 (centres undefined),61.1%
COC(=O)C1=C(C)N=C2SC=C(CC(=O)NCCc3cccs3)N2C1c1cccc(OC)c1 (centres undefined),i
COCC(=O)N1CCC2(CC1)Nc1ccccc1NC2=O,-4.5%
CCN(Cc1ccc(C)o1)C(=O)c1cccc(CCC(C)(C)O)c1,3.5%
Cc1ccc(-c2ccc(O)cn2)c2cccnc12,17.5%
CC(=O)N1CCN(C(=O)C[C@@H]2C[C@@H](C(C)C)[C@H](CNC(=O)C3CC3)C=C2C)CC1,i
COc1ccc(-c2nc3c(c(SCC(=O)Nc4ccccc4OC)n2)Cc2cccc(C)c2O3)cc1,11.2µM*
CCOC(=O)C1(Cc2ccccc2)CCNCC1,5.62µM*
Fc1ccc2nc(CO[C@H]3CN(CC4CC4)C[C@H]3F)[nH]c2c1,11.2µM*
CC(C)(C)CC(=O)N[C@H]1C[C@H]2C(=O)Nc3cc(Cl)ccc3C(=O)N2C1,2.8%[44.1 µM]
CC(C)(C)C(=O)N1CCc2nc(-c3ccccc3)nc(-c3ccc(Cl)cc3)c2C1,5.01µM*
CCCN1C(=O)C(CC(=O)N2CCN(C)CC2)Sc2ncccc21 (centres undefined),-18.7%
COc1cccc(CC(=O)N2CCC(c3noc(CO)n3)C2)c1 (centres undefined),5.5%
CCCN(CCC)C(=O)C1CCN(c2ncnc3c2nc2n3CCCCC2)CC1,-20.1%
O=C(Nc1cnc(-c2ccccc2)nc1)c1cccc(F)c1,i
COc1cccc(CC2(CO)CCCNC2)c1 (centres undefined),-26.5%
CCC1CN(C(=O)N2CCC(C(=O)NCCc3ccc(C)cc3)CC2)c2ccccc2O1 (centres undefined),i
O=c1[nH]c(N2CCOCC2)nc2c1CCN(Cc1ccc(Cl)cc1)CC2,-9.5%[5.79 µM]
CCn1ncc(N2CCC(NC(=O)Cc3cccc(F)c3)CC2)cc1=O,i
c1cnc2nc(-c3c[nH]c4ccccc34)[nH]c2c1,-11.0%[44.1 µM]
COc1ccc(S(=O)(=O)N2CCCC(Cc3noc(-c4ccccc4)n3)C2)cc1 (centres undefined),4.47µM*
CCC1Oc2ccc(NC(=O)Cc3ccc(F)cc3)cc2CN(Cc2cccc(OC)c2)C1=O (centres undefined),3.98µM*
O=C(Nc1cccc(Cl)c1)c1ccc(N2CC3CC(C2)[C@H]2CCCC(=O)N2C3)nc1 (some centres undefined),-21.7%
COc1ccc(Cn2c(C(=O)O)c(CNCc3ccccc3F)c3ccc(OC)cc32)cc1,8.91µM*
SMILES,Pf Dd2 growth
COc1cccc(NC(=O)C2CC(=O)N(c3n[nH]c4cccc(F)c34)C2)c1 (centres undefined),-17.6%
O=C(C1CCCC1)N1CCN(C2CCN(CCc3ccccc3)C2=O)CC1 (centres undefined),4.5%
COC(=O)[C@H](NC(=O)[C@@H]1C[C@H](NC(=O)Nc2cccc(SC)c2)CN1C(=O)c1cccn1C)C(C)C,-3.3%
C[C@H]1[C@@H]2[C@H]3OC(=O)[C@@H](C)[C@@H]3CC[C@@]2(C)CC[C@@H]1NC(=O)C1CCCCC1,i
COc1ccc(-n2nc(C3CCN(Cc4cccn4C)CC3)[nH]c2=O)cc1,12.6µM*
COc1ccc(-c2ccnc(N[C@H]3CO[C@H]4[C@@H]3OC[C@H]4OC(=O)Nc3cccc(C(C)=O)c3)n2)cc1,-27.7%
O=C(c1ccccc1C(F)(F)F)N1CCC2(CC1)CC(O)CCO2 (centres undefined),8.9%
O=c1[nH]c(N2CCOCC2)nc2c1CCN(Cc1ccc(F)cc1)CC2,23.0%[5.79 µM]
CCn1c(CO)nnc1C1CC(NC(=O)CCc2n[nH]c3c2CCCC3)C1 (centres undefined),-3.7%
COCC1CN(C(=O)CC2CCN(C(C)=O)CC2)CC12CCNCC2 (centres undefined),17.8%
Cc1c(-c2ccc(Cl)cc2)c(=O)oc2c(CN3CCN(C)CC3)c(O)ccc12,10µM*
Cc1nn(-c2ccc(F)cc2)c(Oc2ccc(F)cc2F)c1CCC(=O)NCC1CC1,i
O=C(N1CCCCC1)N1CCCC(c2nnc3n2CCNC3)C1 (centres undefined),-2.6%
O=C(CN1CCCCCC1)NCC1Cn2cccc2C(=O)N1Cc1ccccc1 (centres undefined),3.98µM*
COc1ccc(CC(=O)Nc2sc3c(c2C(=O)Nc2ccccc2)CCCCC3)cc1,0.0%
Cc1nnc(N2CCN(C(=O)NCCC(C)C)CC2)c2nn(-c3ccc(Cl)cc3)c(C)c12,1.1%
COC[C@H]1C[C@@H](NCc2cccc(Cl)c2)[C@H](O)[C@@H]1O,i
O=C(NC1CCCC1)c1ccc2c(=O)n(Cc3ccccc3)c(SCc3ccccc3)nc2c1,21.2%
COc1ccc(-n2nc(C(=O)N3CCN(c4cccc(C)c4)C(C)C3)c3c4ccccc4n(C)c3c2=O)cc1 (centres undefined),11.2µM*
Cn1cc(C(=O)N2CCC(N(Cc3ccccc3)C3CCOCC3)CC2)cn1,i
CCc1nc2c(c(-c3ccc(Cl)cc3)n1)CCN(CCC(C)C)CC2,-19.4%
O=C(CCC1CCCC1)N1CCC2(CC1)CC(N(Cc1ccccc1)C1CC1)CCO2 (centres undefined),12.6µM*
COCCn1c(C)cnc1C1CCNC1 (centres undefined),19.4%
CC(=O)N1CCC(C(=O)N2CCN(Cc3ccccc3)CC(O)C2)CC1 (centres undefined),6.2%
COc1ccc(C(=O)N2CCC(c3n[nH]c(=O)n3Cc3ccc(F)cc3)CC2)cc1,i
SMILES,Pf Dd2 growth
CN(C)CCCNC(=O)C[C@H]1NC(=O)c2ccccc2NC1=O,4.1%
Cc1nn(C)c2nc(-c3ccccn3)nc(NCc3ccc4c(c3)OCO4)c12,8.91µM*
CCOC(=O)CSc1ccc2nnc(CCNS(=O)(=O)c3ccccc3)n2n1,-10.1%
CN(C)c1cccc(-c2cn(C)c(=O)n3cc(CN4CC[S+](=O)([O-])CC4)nc23)c1,-18.3%[44.1 µM]
CCN(CC)C(=O)N1CCCN(S(=O)(=O)c2ccccc2)CCC(=O)NCC1,-2.7%
O=C(NCC1Cn2cccc2C(=O)N1Cc1ccccc1)NC1CCCC1 (centres undefined),-13.8%
CCOC(=O)CCNC(=O)N1CCC[C@H](n2c(=O)n(CC3CC3)c3cccnc32)C1,-15.2%
CCOc1ccc2c(c1)c(=O)c(C(=O)c1ccc(CC)cc1)cn2CC(=O)Nc1ccccc1OC,-6.8%
O=C(c1n[nH]c(=O)c2ccccc12)N1CCCC1c1nc(CCOCC2CC2)no1 (centres undefined),-17.9%
COCC1CN(C2CCC2)CC12CCN(C(=O)c1cn(C)cn1)CC2 (centres undefined),13.8%
O=C(Nc1cc(F)cc(F)c1)N1CCCC2(C1)Nc1cccnc1NC2=NC1CCCC1 (centres undefined),-16.1%[5.79 µM]
CCCNC(=O)c1ccc(-n2c(-c3ccccc3)cc3c2CCCCC3)cc1,-27.5%
CC(C)c1cc(C(=O)NCCc2nc(-c3cccnc3)no2)nc2ncnn12,3.9%
COc1cncc(Nc2cnc3ccc(-c4ccc(OC)c(OC)c4)nn23)c1,0.891µM*
CN(CCc1ccncc1)C(=O)CCc1ccnc(N2CCCC2)c1,-4.7%
O=C(c1ccccc1)N1CCn2c(nn(-c3ccncc3)c2=O)C1,9.0%[44.1 µM]
COCC(=O)N1CCc2nc(-c3ccccc3)nc(-c3ccc(OC)cc3)c2C1,-8.4%
Cc1ccc(CSC2=Nc3ccccc3C3=NC(CCC(=O)NCc4cccs4)C(=O)N23)cc1 (centres undefined),43.7%
COc1cncc(Nc2cnc3ccc(-c4ccc(OC)nc4)nn23)c1,i
O=C1NCC2(CCN(CC3CCCCC3)CC2)Oc2ccccc21,3.4%
COc1ccc(CCC(=O)N2C[C@@H](CO)[C@H](c3nc(C)no3)C2)cc1,22.4%
C=CCN1CC2(CCC1=O)CCN(S(=O)(=O)c1ccc(F)cc1)CC2,-5.8%

# Compound activity deposited in PubChem BioAssay by National Center for Advancing Translational Sciences (NCATS).
